SENP7 inh = SENP7 protease inhibitors, primary screen, biochemical, luminescence, uHTS; AID 434973, 2010; actives 1.5% (n = 330,000); Sentrin-specific protease 7 (Homo sapiens), Q9BQF6; recombinant SENP7, Z-RLRGG-aminoluciferin luminescence, 40 min; inhibition, % at 5 µM;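 active means inhibition above about 50% at the single test dose, limit read from the data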;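 further: plate controls were DMSO with enzyme for no effect and no enzyme buffer wells for full effect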
SENP6 block = SENP6 protease inhibitors, primary screen, biochemical, luminescence, uHTS; Recombinant SENP6 catalytic domain, aminoluciferin luminescence; inhibition, % at 10 µM; actives 1.8% (n = 330,000); AID 2599, 2010;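 active means inhibition above about 50% at the single tested dose, limit read from the data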;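 further: plate controls were DMSO wells with enzyme for no effect and DMSO wells lacking enzyme for full effect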
Target sequence (Q9GZR1 628-1112 limits assumed): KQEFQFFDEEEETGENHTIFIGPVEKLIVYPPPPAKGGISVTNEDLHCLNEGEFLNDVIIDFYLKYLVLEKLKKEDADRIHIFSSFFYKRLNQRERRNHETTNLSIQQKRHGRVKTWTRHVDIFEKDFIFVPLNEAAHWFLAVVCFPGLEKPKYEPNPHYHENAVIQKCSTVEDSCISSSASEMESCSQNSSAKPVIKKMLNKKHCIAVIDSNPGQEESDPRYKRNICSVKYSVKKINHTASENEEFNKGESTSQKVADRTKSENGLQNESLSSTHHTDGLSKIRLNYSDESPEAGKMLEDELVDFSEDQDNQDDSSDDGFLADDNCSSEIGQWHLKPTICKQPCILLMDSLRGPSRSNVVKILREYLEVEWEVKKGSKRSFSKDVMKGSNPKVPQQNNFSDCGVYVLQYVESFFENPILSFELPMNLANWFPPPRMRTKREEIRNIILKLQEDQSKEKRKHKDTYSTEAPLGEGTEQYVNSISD
PPC-1+TRAIL kill = compounds killing PPC-1 cancer cells with TRAIL present, primary screen, TRAIL potentiator project, ATPLite luminescence, uHTS; PPC-1 cells + TRAIL, ATPLite viability luminescence; cell killing (% activity), % at 4 µM or 5 µM; actives 0.41% (n = 220,000);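 active means cell killing above 50% in the first pass at 4 µM, then a duplicate retest at 5 µM averaging 50% or more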;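 further: plate controls were cells with TRAIL plus DMSO for no effect and medium-only wells lacking cells for full effect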
SENP8 block-1 = human SENP8 protease inhibitors, primary screen, biochemical, fluorescence, Nedd8 protein substrate, uHTS. Sentrin-specific protease 8 (Homo sapiens), Q96LD8. recombinant SENP8. inhibition, % at 20 µM. actives 0.64% (n = 360,000). AID 602440, 2012; in the data active means inhibition mostly above about 40%, no sharp cut-off; inactive means mostly below about 27%
TRAIL sens C8 = viability loss with TRAIL in NB7+C8 cells, primary screen, TRAIL sensitizer project, cell-based, ATPlite luminescence; inhibition (viability loss, TRAIL sensitization), % at 10 µM; actives 1% (n = 360,000); AID 624354, 2012;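 active means compounds causing at least 50% loss of cell viability in the single-dose screen, relative to plate controls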
SENP8 block-2 = SENP8 protease inhibitors, primary screen, biochemical, luminescence | actives 1.2% (n = 330,000) | Sentrin-specific protease 8 (Homo sapiens), Q96LD8 | AID 2540, 2010 | purified SENP8, Z-RLRGG-aminoluciferin cleavage | inhibition, % at 10 µM; in the data active means inhibition above about 50%
SENP8 confirm = SENP8 protease inhibitors, retest, confirmation, biochemical, luminescence, single concentration; shares compounds with SENP7 inh; Recombinant SENP8, Z-RLRGG-aminoluciferin luminescence, 60 min; inhibition, % at 12.5 µM; actives 40% (n = 6,200); AID 488912, 2010;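 active means mean inhibition across replicates above about 50%, limit read from the data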
SENP6 conf = SENP6 protease inhibitors, confirmation, biochemical, luminescence, single concentration | shares compounds with SENP7 inh | recombinant SENP6, Z-RLRGG-aminoluciferin luminescence | inhibition, % at 12.5 µM | actives 58% (n = 6,200) | AID 488915, 2010
SENP7 conf = SENP7 protease inhibitors, retest, confirmation, biochemical, luminescence, single concentration; recombinant SENP7, Z-RLRGG-aminoluciferin luminescence, 40 min; actives 69% (n = 6,200); inhibition, % at 12.5 µM; AID 488917, 2010; shares compounds with SENP7 inh
Casp3 SENP sel = caspase-3 protease inhibitors, confirmation, selectivity assay for SENP inhibitor project, biochemical, single concentration. inhibition, % at 12.5 µM. purified caspase-3, Z-DEVD-aminoluciferin luminescence, 60 min. actives 60% (n = 6,200). shares compounds with SENP7 inh;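 active means mean inhibition above about 50%, limit read from the data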;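 further: plate controls were enzyme with DMSO for no effect and wells without caspase-3 for full effect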
Target sequence (P42574 28-227 limits assumed): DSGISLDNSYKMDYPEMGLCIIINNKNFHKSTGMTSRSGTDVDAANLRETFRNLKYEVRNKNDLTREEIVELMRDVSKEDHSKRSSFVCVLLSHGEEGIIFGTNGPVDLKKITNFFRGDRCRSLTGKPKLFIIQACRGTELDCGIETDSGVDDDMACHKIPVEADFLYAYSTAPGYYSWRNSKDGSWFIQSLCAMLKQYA
SENP luc ctr = luminescence interference (SENP counter-screen); shares compounds with SENP7 inh; Pre-incubated SENP8/Z-RLRGG-aminoluciferin, luciferase luminescence interference; inhibition, % at 12.5 µM; actives 39% (n = 6,200); AID 488919;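 active means mean inhibition above about 50% when retested at one dose, limit read from the data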;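 further: plate controls were DMSO wells with completed reaction for no effect and substrate without enzyme for full effect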
* marks the source's active call; other numbers are inactive results; . = no result shown. Hits are enriched below; roughly 3% of the tested compounds scored in any of these assays.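 How the source made its calls, unless noted: active means mean inhibition above about 50% in the one-dose retest (limit read from the data); inactive means the rest.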

SMILES | SENP7 inh | SENP6 block | PPC-1+TRAIL kill | SENP8 block-1 | TRAIL sens C8 | SENP8 block-2 | SENP8 confirm | SENP6 conf | SENP7 conf | Casp3 SENP sel | SENP luc ctr
O=C(/C=C/c1ccc(Cl)c(Cl)c1)N1CCc2ccccc21 | 66* | 9 | 0 | 15 | 29 | -12 | -13 | -8 | -6 | 8 | 1
CN1CCN(c2ccc(NC(=O)c3cccc(OCc4ccccc4)c3)cc2)CC1 | 29 | 59* | 31 | 28 | 8 | 21 | 23 | 11 | 23 | 15 | 4
N#C/C(=N\Nc1cccc(Cl)c1)C(=O)c1ccccc1 | 15 | 87* | -24 | 31 | 17 | 69* | -22 | 74* | 76* | 20 | 72*
C/C(=N\NC(=O)c1cc2ccccc2cc1O)c1ccc(C)o1 | 63* | 84* | . | -229 | 34 | 68* | 80* | 78* | 95* | 90* | 47
CCCNC(=O)c1cc(C2CCCN(C(=O)c3ccc(NC(C)=O)cc3)C2)on1 (stereo not given) | . | . | . | 11 | 5 | . | . | . | . | . | .
C/C(=N/OCc1ccc(Br)cc1)c1ccccn1 | 91* | -6 | 6 | 31 | 24 | 82* | 4 | 88* | 100* | 75* | 49
CS(=O)(=O)c1ccc(-c2nnc(NC(=O)c3ccco3)o2)cc1 | 21 | -18 | . | -350 | 14 | -3 | . | . | . | . | .
C(=N\Nc1nc2ccccc2[nH]1)/c1cccs1 | 62* | 86* | 27 | -24 | 5 | 59* | 57* | 54* | 67* | 52* | 65*
O=C(Nc1ccc(N=Nc2ccccc2)cc1)c1ccc(Cl)cc1Cl | 4 | -5 | 0 | 20 | -19 | -1 | . | . | . | . | .
Clc1ccccc1-c1nc(-c2ccccc2)n[nH]1 | 74* | 74* | 9 | 6 | 21 | 53* | -6 | 57* | 85* | 62* | 66*
O=C1CCCc2nc(N3CCc4ccccc43)ncc21 | 89* | 91* | 41 | -237 | 52* | 78* | 12 | 24 | 35 | 26 | 30
COc1cccc(C(=O)/C=C/Nc2ccc(S(=O)(=O)Nc3nc(C)cc(C)n3)cc2)c1 | 10 | 2 | 0 | -423 | 0 | -6 | . | . | . | . | .
CC(=O)N(C)c1ccc(N=NC2C(=O)N(C(N)=S)N=C2C)cc1 (stereo not given) | 80* | 2 | . | 15 | 5 | 77* | 86* | 84* | 97* | 95* | 87*
O=C(NCc1ccco1)c1nc2ccccc2s1 | -2 | 14 | -9 | 24 | 8 | -6 | . | . | . | . | .
Cc1c(Cl)ccc2sc(NC(=O)c3ccco3)nc12 | 86* | 67* | . | -212 | -10 | 78* | 35 | 86* | 72* | 54* | 20
O=C(N/N=C/c1ccc[nH]1)c1ccccc1OCc1ccc(F)cc1 | -2 | 4 | -13 | -272 | -7 | 9 | . | . | . | . | .
CCC(C)NC(=O)C1CCN(C(=O)N(C)C)CC1 (stereo not given) | 102* | 5 | 24 | 15 | -15 | -5 | -1 | -1 | -4 | -4 | -6
O=c1cc(-c2ccc(O)cc2)oc2cc(O)cc(O)c12 | 29 | 70* | . | 14 | 11 | 54* | 52* | 51* | 75* | 40 | 62*
Fc1cccc(C2NN=C(c3ccccc3)S2)c1 (stereo not given) | 97* | 92* | 27 | -72 | 55* | 52* | 29 | 54* | 80* | 65* | 14
COc1ccccc1NC(=O)C1CCN(S(C)(=O)=O)CC1 | 11 | 2 | . | 14 | -10 | -15 | . | . | . | . | .
Cc1noc(C)c1S(=O)(=O)NC(=O)C1(C)CCN1C(=O)C1(c2ccc(Cl)cc2)CC1 (stereo not given) | . | . | . | 8 | -9 | . | . | . | . | . | .
Cc1ccc(-c2nnc(-c3ccc4ccccc4c3)o2)cc1 | . | . | . | -367 | 20 | . | . | . | . | . | .
N#Cc1ccccc1OCCCN1CCC(C(O)(c2ccccc2)c2ccccc2)CC1 | . | . | . | 18 | -6 | . | . | . | . | . | .
C/C=C/c1ccc(OCCCNC(C)CC)c(OC)c1 (stereo not given) | -5 | -2 | 20 | 32 | -4 | -3 | . | . | . | . | .
Oc1ccccc1C=NCCCCCCN=Cc1ccccc1O | -3 | 69* | 7 | 9 | -4 | 59* | 15 | 30 | 38 | 31 | 10
SMILES | SENP7 inh | SENP6 block | PPC-1+TRAIL kill | SENP8 block-1 | TRAIL sens C8 | SENP8 block-2 | SENP8 confirm | SENP6 conf | SENP7 conf | Casp3 SENP sel | SENP luc ctr
Cc1csc(NC(=O)c2ccc(Br)s2)n1 | 26 | 55* | . | -19 | 14 | 30 | 46 | 43 | 77* | 48 | 26
COc1cc(/C=C2/SC(=S)N(C)C2=O)ccc1OC(=O)c1ccco1 | 66* | 5 | -16 | 34 | 3 | 28 | 8 | 7 | 3 | 16 | 28
O=C(NC(=Nc1nc2ccccc2o1)NC(=O)c1ccccc1)c1ccccc1 | -2 | -2 | 9 | -351 | -16 | -2 | . | . | . | . | .
O=C(c1ccc([N+](=O)[O-])cc1)c1cc2ccc(O)cc2oc1=O | 71* | 83* | . | 12 | 3 | 78* | 23 | 65* | 6 | 71* | 7
CC(=O)c1cccc(Nc2ccc(C#N)cc2)c1 | . | . | . | -38 | -7 | . | . | . | . | . | .
COc1cc(SC)ccc1C(=O)Nc1ccc(C)cc1 | 7 | -13 | 23 | 7 | 25 | 2 | . | . | . | . | .
CCCc1ccc(Oc2cc(NN3CCCCC3)c([N+](=O)[O-])cc2[N+](=O)[O-])cc1 | 1 | -8 | . | 18 | -21 | -3 | . | . | . | . | .
Cc1nc(NC(=O)c2ccccc2)sc1C | 92* | 90* | . | 6 | 18 | 78* | 90* | 91* | 100* | 95* | 89*
CN(C(=O)COC(=O)c1cccnc1Nc1ccccc1F)C1CCS(=O)(=O)C1 (stereo not given) | 56* | 58* | 13 | -20 | -8 | 23 | 37 | 37 | 74* | 75* | 53*

Screens (PubChem BioAssay)
